# An excerpt weighted towards active compounds, which were near 9% of everything screened.
# G9a inh: G9a (human) methyltransferase inhibition; Q96KQ7; G9a H3K9 monomethylation, AlphaScreen, 2 h; hit rate 8.8% among 350,000; Potency, µM (doses to about 102 µM), for the others: at the highest dose activity, negative = inhibition, actives largely listed as inhibitors; AID 504332; also: % is scaled to controls: 0 for no effect and ±100 for the full control effect; nearly all actives have a fitted effect of over 75% in size
#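 G9a (20 nM) was preincubated 15 min with compound, then reacted 2 h at room temperature with 500 nM biotin-H3K9 peptide and 20 µM SAM. Monomethyl-H3K9 detected by AlphaScreen using anti-H3K9me1 antibody.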
# BAZ2B block: inhibitors of human BAZ2B bromodomain. Q9UIF8. AlphaScreen BAZ2B-H3K14Ac peptide displacement. Potency, µM (series often up to 114 µM), inactives show at the highest dose activity change, negative = inhibition, actives largely listed as inhibitors. hit rate 4.4% among 360,000. AID 504333; also: % is scaled to controls: 0 for no effect and ±100 for the full control effect; nearly all actives have a fitted effect of over 60% in size
#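 AlphaScreen displacement: compounds (up to 110uM) incubated 30 min at room temperature with a preformed 50 nM BAZ2B/50 nM biotinylated H3K14Ac peptide complex in PBS pH 7.4 with Tween-20. Donor and acceptor beads at 10 ug/mL final added, 20 min light-protected before reading.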
# ALOX12 inh: ALOX12 (human) lipoxygenase inhibition | P18054 | purified 12hLO, xylenol orange hydroperoxide absorbance | Potency, µM (series often up to 108 µM), for inactives: at the highest dose activity change, negative = inhibition, actives largely listed as inhibitors | hit rate 1.1% among 580,000 | AID 1671190; also: % is scaled to controls: 0 for no effect and ±100 for the full control effect
#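 Purified human 12hLO (150 nM final) in 25 mM Hepes, 0.01% Triton X-100, pH 7.0 was preincubated 15 min at room temperature with compound. Then 40 uM arachidonic acid was added, 30 min. Hydroperoxide was read by Fe-XO absorbance ratio 573/405 nm.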
# HP1b chromo inh: inhibitors of HP1-beta chromodomain binding to methylated histone tails; P83916; AlphaScreen HP1-beta / biotin-H3K9me3 peptide binding; Potency, µM (series often up to 114 µM), for inactives: at the top dose activity change, negative = inhibition, most hits filed as inhibitors; hit rate 0.56% among 390,000; AID 540317; also: nearly all actives have a fitted effect of over 70% in size
#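 HP1-beta protein (50 nM final) preincubated 30 min at room temperature with biotinylated H3(1-18)K9me3 peptide (50 nM) in PBS pH 7.4, 0.01% Tween-20, then compound added for 30 min. AlphaScreen streptavidin donor/nickel chelate acceptor beads (10 ug/mL final), 30 min dark, luminescence read.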
# JMJD2A Tudor: JMJD2A Tudor domain (human) inhibition; hit rate 4.4% among 390,000; Potency, µM (doses to about 114 µM), inactives show at the highest dose activity change, negative = inhibition, actives largely listed as inhibitors; AlphaScreen JMJD2A-Tudor / H3K4me3 peptide binding; O75164; also: % is scaled to controls: 0 for no effect and ±100 for the full control effect; nearly all actives have a fitted effect of over 50% in size
# PLK1 PBD inh: blocks phosphopeptide binding to human PLK1 polo-box domain; Potency, µM, for the others: max response, negative = inhibition, most hits filed as inhibitors; P53350; Plk1 PBD binding of FITC phosphopeptide, fluorescence polarization; hit rate 2.8% among 360,000; also: series mostly up to about 57 µM; % is scaled to controls: 0 for no effect and ±100 for the full control effect; nearly all actives have a fitted effect of over 65% in size
# * hit, by the source's call; u = inconclusive; x = no result given; [ ] = another dose, or the depositor's remark. Calls follow the shape of the dose curve; as a rule, active = well fitted curve in the direction sought with a large enough effect; inconclusive = small, poorly fitted or top-dose-only effect, or another doubt; inactive = no such curve, though single readings can be large; an effect the other way counts as inactive or inconclusive. Potency is read from the fitted curve at half-maximal effect.
SMILES,G9a inh,BAZ2B block,ALOX12 inh,HP1b chromo inh,JMJD2A Tudor,PLK1 PBD inh
COc1ccc(NC2C=CS(=O)(=O)C2)cc1 (configuration not stated),6%[59 µM],-3%,u,45%,-16%,-19%
Cc1cc(N/N=C/c2ccc(O)cc2)c2cccc(C)c2n1,x,40µM*,0%,u,u,1%
COC(=O)Cn1c(=NC(=O)CCS(=O)(=O)c2ccccc2)sc2c(OC)ccc(OC)c21,u,-4%,1%,62%,12%,-4%
CC(Oc1ccccc1)C(=O)Nc1cc(Cl)ccc1-n1cncn1 (configuration not stated),45µM*,-4%,-29%,24%,-1%,3%
O=S(=O)(N[C@H]1CO[C@H]2[C@@H]1OC[C@@H]2n1cc(-c2ccccn2)nn1)c1cccs1,x,x,63µM*,x,x,x
Cc1nnc(C)n1/N=C/c1c(O)ccc2ccccc12,7%[2.33 µM],u,-11%,37%,8.9µM*,u
CN(C)C(=O)C1CN(c2ccccc2)C(=O)N1 (configuration not stated),x,x,34%[176 µM],x,x,x
Cc1ccc2[nH]c3c(c2c1)CN(C(=O)CN1c2ccc(F)cc2CCC1C)CC3 (configuration not stated),32µM*,40µM*,u,u,45µM*,-2%
CCOc1ccc(NC(=S)Nc2cc(C)[nH]n2)cc1,-136%[59 µM],u,40µM*,-14%,u,-4%
C=C(C)CSc1nnc(-c2cccc(Cl)c2)n1N,u,-5%,3%,21%,-13%,-4%
CCOC(=O)CCSc1nc(C)c2cc(OC)ccc2n1,-39%[59 µM],46%,9%,49%,19%,-11%
[S-]C(=Nc1ccc(Cl)cc1)N[n+]1ccccc1,u,-3%,u,-35%,-32%,17µM*
Nc1nc(C23CC4CC(CC(Cl)(C4)C2)C3)cs1,6%[59 µM],71µM*,182%,9%,-26%,-4%
O=C(CCCSc1nc2ccccc2[nH]1)NCc1ccc(Cl)cc1,10µM*,-2%,u,43%,-17%,u
O=C(O)c1ccc(O)cn1,x,x,16%,x,x,x
Cc1ccc(NC(=O)Cn2c(SCc3cccc(F)c3)nc3ccncc32)c(C)c1,2%[59 µM],-4%,-34%,33%,-8%,x
COc1ccc(CC(=O)OCC(=O)Nc2ncc(Cl)c(C)c2Cl)cc1,u,u,11µM*,18%,-20%,-20%
Cc1cccc(NC(=O)NC2(C(=O)NCc3ccco3)CCCCC2)c1,46%,-18%,0%,15%,-8%,-4%
CCCCCn1cnc2c(=S)nc(N)[nH]c21,8.9µM*,u,u,u,18µM*,u
O=S(=O)(CCSc1nc2ccccc2o1)c1nc2ccccc2s1,-13%[59 µM],-4%,-4%,55%,-13%,u
CCNc1cccc2c1C(=O)N(C)C2=O,31%,34%,2%[57.4 µM],52%,17%,24µM*
COCCNC(=O)[C@H]1C[C@H](Oc2cccnc2)CN1C(=O)c1ccccc1,x,x,32%,x,x,x
C[C@@H](NC(=O)Nc1ccc(Cl)cc1)c1onc(-c2ccc(F)cc2)c1C(=O)O,x,x,-12%[176 µM],x,x,x
CCc1ccc(C(=O)CSC2=C(C#N)C(c3ccco3)C(C(C)=O)=C(C)N2)cc1 (configuration not stated),40µM*,-3%[57.1 µM],x,49%,-10%,x
COCC(C)Nc1nc(C)c(C(C)=O)s1 (configuration not stated),45µM*,u,u,28%,-1%[57.1 µM],-23%
SMILES,G9a inh,BAZ2B block,ALOX12 inh,HP1b chromo inh,JMJD2A Tudor,PLK1 PBD inh
Cc1cccc(C(=O)NC(=S)NNC(=O)c2cccs2)c1,7.1µM*,11%,u,u,25µM*,-11%
C/C(=N\NC(=S)Nc1c(C)cccc1C)c1ccc(OC(F)F)cc1,8.9µM*,-6%,35µM*,10%,u,-6%
CCCC/C(O)=C1\C(=O)CCCC1=NCCc1c(C)[nH]c2ccc(OC)cc12,71µM*,u,6%,-24%,u,4%
CCOC(=O)c1c(NC(=O)c2c(C)noc2C)sc2c1CCCCC2,-10%[0.501 µM],12%,x,17%,-25%,-17%
Cc1cc(N2CCCC2)ccc1NC(=O)CN1C(=O)NC2(CCCCC2)C1=O,3.5µM*,-35%,-11%,-19%,-36%,-8%
O=C(NCCc1noc(-c2ccccc2)n1)c1ccccc1,x,x,14%,x,x,x
CN(Cc1cccs1)c1ncnc2ccc(-c3ccc4cn(C)nc4c3)cc12,x,x,x,x,-25%,x
CC/C(=N\NC(C)=O)c1ccc(OC(F)F)cc1,5%,-4%,x,x,x,x
O=S(=O)(Nc1ccc(Cl)cc1NS(=O)(=O)c1ccccc1)c1ccccc1,x,x,u,0%[57 µM],-26%,u
COc1ccc(C(c2nnnn2CCc2ccccc2)N2CCN(C3CCCC3)CC2)cc1 (configuration not stated),79µM*,5%,u,11%,-32%,-11%
Cc1ccc(CN2CCN(/N=C/c3ccc(C(=O)O)cc3)CC2)c(C)c1,u,u,1%,8%,-11%,-10%
CCc1ccccc1NC(=O)C1CCCC1,x,x,10%,30%,8%,4%
O=C(CCCC(=O)Nc1cccc(Br)c1)N/N=C/c1cc([N+](=O)[O-])ccc1O,x,1%,u,27%,u,-2%
Cc1cccc(C(=O)NC2CCCCCC2)n1,x,x,-12%,x,x,x
CN(C)c1ccc(NC(=O)c2cccc(C(=O)Nc3ccc(N(C)C)cc3)n2)cc1,3.2µM*,7.9µM*,-7%,40µM*,16µM*,-21%
Cc1cccc(-c2cc3nc(C)cc(C)n3n2)c1,61%,16%,-7%,9%,-42%,21µM*
CCN(CC)c1ccc2c(-c3ccc(S(=O)(=O)O)cc3S(=O)(=O)[O-])c3ccc(=[N+](CC)CC)cc-3oc2c1,40µM*,7.9µM*,x,45µM*,u,6.7µM*
CC(=O)Nc1ccc(OC(=O)c2ccccc2OC(C)=O)cc1,-4%[12.7 µM],x,x,x,x,x
